Test [1] in a line: circadian clock period modulators, cell-based, LOPAC library, luminescence reporter (AID 2774).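 Also: values are relative to mean of DMSO wells on each plate.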 As to conditions: circadian reporter cells, at 7 µM, actives lie on both sides.
In test [2] the test system is Hepatitis C virus NS3 helicase. Kind of test: HCV NS3 helicase inhibitors, primary screen, biochemical, fluorescence polarization, LOPAC1280 library (AID 687035; in the data active = inhibition above about 37%). As to conditions: Purified HCV NS3 helicase, Cy5-dT15 ssDNA binding fluorescence polarization; stronger effect = higher value; concentration not given here. (In general: Fluorescence polarisation rises when a labelled molecule tumbles more slowly, as on binding a larger partner.)

Test [3] is described as follows: Cy5 fluorescence quenching or enhancement artefacts, artefact control for HCV NS3 helicase inhibitor project, biochemical, LOPAC1280 (AID 687037). As to conditions: Cy5-DNA-NS3h complex fluorescence interference counterscreen. In general terms: A counterscreen serves to expose hits that act by an unwanted route or on another target.
The nature of test [4]: sensitizers of A549 cells to miR-34 induction, primary screen, imaging, A549 dox-inducible miR-34, nuclei and caspase counts (AID 1347080;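 active = compounds whose cell count with miR-34 switched on is under 0.7 times the count with it off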). To be noted: A549 miR-34 inducible, Hoechst nuclei count, 48 h.
Test [5] is described as follows: phospholipid biosynthesis inhibitors in animal cells, primary screen, cell-based, LOPAC library, screen 4 (AID 1347384). To be noted: phospholipid biosynthesis inhibition screen, at 10 µM.
The nature of test [6]: viability rescue of complex I mutant cybrids, primary screen, cell-based, galactose medium, ATP luminescence (AID 1645843;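 active = z-score of at least 1.8 in each of two replicates, scored against plate mean and spread of sample wells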;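 also: positive z means more ATP and so rescue of galactose-driven cybrid death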). To be noted: complex I mutant cybrid cells, 72 h, stronger effect = higher value.
Setting [7] is: stronger effect = lower value, cell number ratio, induced over uninduced.
Setting [8] is: measured here: relative caspase fold change +Dox/-Dox.
The mark [9] stands for this setting: measured here: total cells with miR-34 induction, stronger effect = lower value.
Setting [10] is: measured here: total cells without miR-34 induction.

Molecules are shown by their SMILES. Activity calls are given as the source filed them. Unless noted, no rule for the calls is given here.

One may read the inhibition as the drop in the measured response relative to a control, in per cent. For `NCCCCCCCCCCN`, the period change in test [1] was 0 h (inactive). In addition, the inhibition in test [2] was 2% (inactive). Besides, the fluorescence ratio (interference) in test [3] was 1 (inactive). Also, the fold change is 0.948 (inactive) in test [4] (setting [7]) and 1.23 in test [4] (setting [8]). Also, the figures for the cell count in test [4] (setting [9]) and in test [4] (setting [10]) were 10300 and 10900, respectively. The outcome in test [5] was inactive. Also, the z-score in test [6] is -0.23 (inactive).

In the case of `O=C1CCC(c2ccc(-n3ccnc3)cc2)=NN1`, the period change in test [1] was -0.075 h (inactive). Further, the inhibition in test [2] is -1% (inactive). In addition, in test [3], the fluorescence ratio (interference) was 1 (inactive). In addition, the fold change was 1.07 (inactive) in test [4] (setting [7]) and 0.666 in test [4] (setting [8]). In addition, the cell count in test [4] (setting [9]) came to 10200; in test [4] (setting [10]), 9510. Besides, the call in test [5] was inactive. Besides, the z-score in test [6] is -0.165 (inactive).

Regarding `O=c1cc(-c2ccccc2)[nH]c2nc(Cl)ccc12`, the period change in test [1] is -0.07 h (inactive). The inhibition in test [2] was -3% (inactive). Moreover, the fluorescence ratio (interference) in test [3] was 1 (inactive). Moreover, the fold change in test [4] (setting [7]) is 0.977 (inactive); in test [4] (setting [8]), 1.95. The figures for the cell count in test [4] (setting [9]) and in test [4] (setting [10]) were 3650 and 3740, respectively. The compound was classed as inactive in test [5]. Also, the z-score in test [6] is -0.5 (inactive).

Turning to `NC(=O)C(=O)O`, the period change in test [1] is 0.025 h (inactive). The inhibition in test [2] was -7% (inactive). For the same compound, the fluorescence ratio (interference) in test [3] is 0.9 (inactive). The fold change in test [4] (setting [7]) is 1.05 (inactive); in test [4] (setting [8]), 1.23. The cell count was 10900 in test [4] (setting [9]) and 10300 in test [4] (setting [10]). For the same compound, the call in test [5] was inactive. For the same compound, in test [6], the z-score was 0.585 (inactive).

`C=CC1(C)CC(=O)C2(O)C(C)(O1)C(OC(C)=O)C(O)C1C(C)(C)CCC(O)C12C` (stereo not drawn): the period change in test [1] was 0.345 h (inactive). Further, the inhibition in test [2] is 0% (inactive). The fluorescence ratio (interference) in test [3] was 1.1 (inactive). Further, the fold change in test [4] (setting [7]) is 0.994 (inactive); in test [4] (setting [8]) it was 1.26. Moreover, the cell count in test [4] (setting [9]) amounted to 9840; in test [4] (setting [10]) it was 9900. Also, the compound was classed as inactive in test [5]. In addition, the z-score in test [6] is -0.035 (inactive).

Turning to `CSc1nc(N)c2ncn([C@@H]3O[C@H](COP(=O)(O)OP(=O)(O)OP(=O)(O)O)[C@H](O)C3O)c2n1` (stereo partly drawn), the period change in test [1] is -0.07 h (inactive). Besides, the inhibition in test [2] was 41% (active). Further, the fluorescence ratio (interference) in test [3] was 1 (inactive). Also, the results for the fold change in test [4] (setting [7]) and in test [4] (setting [8]) were 0.981 (inactive) and 2.88, respectively. The cell count in test [4] (setting [9]) worked out at 9690; in test [4] (setting [10]), 9880. Besides, in test [5], the call was inactive. The z-score in test [6] was 1.04 (inactive).

As to `O=[N+]([O-])c1ccc(CSc2ncnc3c2ncn3[C@@H]2O[C@H](CO)[C@H](O)C2O)cc1` (stereo partly drawn), the period change in test [1] was -0.085 h (inactive). Besides, the inhibition in test [2] was -4% (inactive). Also, the fluorescence ratio (interference) in test [3] was 0.9 (inactive). In addition, the fold change was 1.12 (inactive) in test [4] (setting [7]) and 0.942 in test [4] (setting [8]). Further, the figures for the cell count in test [4] (setting [9]) and in test [4] (setting [10]) were 10500 and 9340, respectively. The compound was classed as inactive in test [5]. In test [6], the z-score was 1.67 (inactive).

As to `O=c1[nH]c(=O)c2nc3ccccc3nc2[nH]1`, in test [1], the period change is -0.07 h (inactive). Further, the inhibition in test [2] was -1% (inactive). In addition, in test [3], the fluorescence ratio (interference) was 1 (inactive). Further, the fold change is 1.04 (inactive) in test [4] (setting [7]) and 1.29 in test [4] (setting [8]). The figures for the cell count in test [4] (setting [9]) and in test [4] (setting [10]) were 8690 and 8380, respectively. For the same compound, the compound was classed as inactive in test [5]. In addition, the z-score in test [6] was 0.695 (inactive).

For `C[C@@H]1C(=O)NC2=Nc3cccc(Cl)c3CN21`, the period change in test [1] is 0.025 h (inactive). In addition, the inhibition in test [2] is 0% (inactive). Further, the fluorescence ratio (interference) in test [3] is 1 (inactive). Further, the fold change was 0.957 (inactive) in test [4] (setting [7]) and 1.63 in test [4] (setting [8]). For the same compound, the results for the cell count in test [4] (setting [9]) and in test [4] (setting [10]) were 9040 and 9450, respectively. In test [5], the compound was called inactive. For the same compound, the z-score in test [6] is 0.635 (inactive).

On to `C[C@H](Cc1ccccc1)Nc1ncnc2c1ncn2[C@@H]1O[C@H](CO)[C@H](O)C1O` (stereo partly drawn), for which the period change in test [1] is -0.12 h (inactive). The inhibition in test [2] is -8% (inactive). The fluorescence ratio (interference) in test [3] was 1 (inactive). In addition, the fold change in test [4] (setting [7]) was 1.08 (inactive); in test [4] (setting [8]), 0.57. Further, the cell count in test [4] (setting [9]) worked out at 9860; in test [4] (setting [10]), 9130. Also, in test [5], the compound was called inactive. The z-score in test [6] was 1.45 (inactive).

Turning to `N[C@H](C(=O)O)[C@H]1C[C@@H]1C(=O)O`, in test [1], the period change is 0.045 h (inactive). In addition, the inhibition in test [2] was 2% (inactive). In test [3], the fluorescence ratio (interference) is 1 (inactive). The fold change is 0.968 (inactive) in test [4] (setting [7]) and 1.24 in test [4] (setting [8]). The results for the cell count in test [4] (setting [9]) and in test [4] (setting [10]) were 9910 and 10200, respectively. The compound was classed as inactive in test [5]. Also, the z-score in test [6] was 0.225 (inactive).

For `COc1cc(CC(=O)O)ccc1O`, the period change in test [1] was 0.03 h (inactive). Besides, the inhibition in test [2] is 1% (inactive). Besides, in test [3], the fluorescence ratio (interference) was 1 (inactive). In addition, the fold change in test [4] (setting [7]) was 1.05 (inactive); in test [4] (setting [8]) it was 0.734. Besides, the cell count in test [4] (setting [9]) came out at 10100; in test [4] (setting [10]) it was 9570. Further, the outcome in test [5] was inactive. For the same compound, the z-score in test [6] is 0.08 (inactive).

On to `CCNC(=O)[C@H]1O[C@@H](n2cnc3c(N)nc(NCCc4ccc(CCC(=O)O)cc4)nc32)C(O)[C@H]1O` (stereo partly drawn), for which the period change in test [1] is 0.1 h (inactive). Besides, the inhibition in test [2] is 0% (inactive). In addition, in test [3], the fluorescence ratio (interference) is 1 (inactive). Moreover, the figures for the fold change in test [4] (setting [7]) and in test [4] (setting [8]) were 0.963 (inactive) and 1.23, respectively. The figures for the cell count in test [4] (setting [9]) and in test [4] (setting [10]) were 9660 and 10000, respectively. In test [5], the compound was called inactive. The z-score in test [6] is 0.485 (inactive).

In the case of `N=C(N)c1ccc(N)cc1`, the period change in test [1] is -0.005 h (inactive). Moreover, the inhibition in test [2] was -2% (inactive). The fluorescence ratio (interference) in test [3] was 1 (inactive). Further, the fold change was 0.998 (inactive) in test [4] (setting [7]) and 2.25 in test [4] (setting [8]). Besides, the cell count in test [4] (setting [9]) came out at 8960; in test [4] (setting [10]), 8980. Moreover, the compound was classed as inactive in test [5]. Moreover, in test [6], the z-score is -0.075 (inactive).

For `N=C(N)c1ccccc1`, the period change in test [1] is -0.055 h (inactive). Besides, in test [2], the inhibition is -2% (inactive). In addition, the fluorescence ratio (interference) in test [3] was 1 (inactive). In addition, the fold change in test [4] (setting [7]) was 1.03 (inactive); in test [4] (setting [8]), 1.99. In addition, the cell count in test [4] (setting [9]) is 10800; in test [4] (setting [10]) it was 10500. In addition, in test [5], the result was inactive. Also, the z-score in test [6] is 0.605 (inactive).

As for `O=C(Nc1cccc(C(=O)Nc2ccc(S(=O)(=O)O)c3cc(S(=O)(=O)O)cc(S(=O)(=O)O)c23)c1)Nc1cccc(C(=O)Nc2ccc(S(=O)(=O)O)c3cc(S(=O)(=O)O)cc(S(=O)(=O)O)c23)c1`, the period change in test [1] is -0.03 h (inactive). Besides, the inhibition in test [2] was 91% (active). Moreover, the fluorescence ratio (interference) in test [3] is 1.1 (inactive). Moreover, the fold change in test [4] (setting [7]) was 1.05 (inactive); in test [4] (setting [8]), 0.567. The values for the cell count in test [4] (setting [9]) and in test [4] (setting [10]) were 9650 and 9220, respectively. Moreover, in test [5], the compound was classed as inactive. The z-score in test [6] was 0.865 (inactive).

As for `CCCCCCCCCC(=O)NC(CN1CCOCC1)[C@H](O)c1ccccc1` (stereo partly drawn), the period change in test [1] was 0.05 h (inactive). In addition, in test [2], the inhibition is 2% (inactive). In addition, the fluorescence ratio (interference) in test [3] was 1 (inactive). The figures for the fold change in test [4] (setting [7]) and in test [4] (setting [8]) were 0.995 (inactive) and 1.18, respectively. In addition, the cell count in test [4] (setting [9]) is 7040; in test [4] (setting [10]) it was 7080. For the same compound, the compound was classed as inactive in test [5]. Moreover, the z-score in test [6] was -1.16 (inactive).

The values are drawn from PubChem BioAssay.
